Rows were chosen to be rich in hits. Some 10% of all compounds tested hit in one or more screens of this group.
GLS inhibitor = inhibitors of human glutaminase (GLS); O94925; GLS enzymatic activity, qHTS titration; 410,000 compounds, 0.21% hits; Potency, µM (titrated, usually from 45.5 µM), most hits filed as inhibitors
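Two-point fluorescence kinetic (t0, 30 min RT) for hKGA; glutamate detected via glutamate oxidase–HRP–Amplex Red. Substrate: 1 mM L-glutamine solution; buffer 45 mM KH2PO4, pH 8.2.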
BAZ2B inh = BAZ2B (human) inhibition; Q9UIF8; AlphaScreen BAZ2B-H3K14Ac peptide displacement; Potency, µM (doses to about 114 µM), usual class: inhibitors; 360,000 compounds, 4.4% hits; further: nearly all actives have a fitted effect of over 60% in size
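AlphaScreen luminescence quantifies BAZ2B engagement of H3K14Ac peptide; the protein and biotinylated peptide are both at 50 nM final, buffer PBS pH 7.4 with 0.01% Tween-20, all steps at room temperature.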
JMJD2A Tudor = inhibitors of human JMJD2A Tudor domain | 390,000 compounds, 4.4% hits | AlphaScreen JMJD2A-Tudor / H3K4me3 peptide binding | AID 504339 | O75164 | Potency, µM (series often up to 114 µM), usual class: inhibitors; further: nearly all actives have a fitted effect of over 50% in size
HP1b binding inh = inhibitors of HP1-beta chromodomain binding to methylated histone tails; AlphaScreen HP1-beta / biotin-H3K9me3 peptide binding; Potency, µM (doses to about 114 µM), most hits filed as inhibitors; 390,000 compounds, 0.56% hits; further: nearly all actives have a fitted effect of over 70% in size
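HP1-beta protein (50 nM final) preincubated 30 min at room temperature with biotinylated H3(1-18)K9me3 peptide (50 nM) in PBS pH 7.4, 0.01% Tween-20, then compound added for 30 min. AlphaScreen streptavidin donor/nickel chelate acceptor beads (10 ug/mL final), 30 min dark, luminescence read.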
G9a inh = inhibitors of human histone lysine methyltransferase G9a. G9a H3K9 monomethylation, AlphaScreen, 2 h. Potency, µM (titrated, usually from 102 µM), hits mostly inhibitors. 350,000 compounds, 8.8% hits. AID 504332; further: nearly all actives have a fitted effect of over 75% in size
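Readings reflect AlphaScreen signal from monomethyl-H3K9 antibody detection. HMT at 20 nM; substrate b-H3K9 500 nM; cofactor SAM 20 uM; 2 h RT reaction; compounds tested as titrations in qHTS with 15 min preincubation.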
Large screens that a line does not name were inactive. The call rests on the fitted dose curve; in most records, active means well fitted curve in the direction sought with a large enough effect; inconclusive means small, poorly fitted or top-dose-only effect, or another doubt; inactive means no such curve, though single readings can be large; an effect the other way counts as inactive or inconclusive.

Cc1nc2c(-c3ccc(F)cc3)c(C)[nH]n2c(=O)c1Cl	G9a inh 50µM
O=C(NNS(=O)(=O)c1ccc(Br)cc1)c1sccc1-n1cccc1	G9a inh inconclusive
O=C1NCN(c2ccccc2)C12CCN(CCCC(c1ccc(F)cc1)c1ccc(F)cc1)CC2	BAZ2B inh inconclusive, JMJD2A Tudor 40µM, G9a inh 10µM
Cc1cc2c(s1)c1cnn(Cc3c(F)ccc(F)c3Cl)c(=O)c1n2C	none (no result: GLS inhibitor, BAZ2B inh, HP1b binding inh, G9a inh)
Nc1cc(Cl)nc(N/N=C/c2ccc([N+](=O)[O-])cc2)n1	none
CCOc1ccc(N2C(=O)C3C(c4ccccc4F)NN(C(=O)c4ccc(C)cc4)C3C2=O)cc1 (centres undefined)	G9a inh 50µM
Cc1ccc(OCC(O)CN2CCN(c3ccccc3)CC2)cc1 (centres undefined)	none
C=CCNC(=O)CSc1nnc(-c2cccs2)o1	none
O=C(NNc1c2ccccc2nc2ccccc12)c1ccc(Cl)cc1	BAZ2B inh inconclusive, G9a inh 35µM
O=C(NNC1=C(C(=O)C(F)(F)F)CCC1)c1cccc(O)c1	none
COCCN(Cc1cc2cc3c(cc2nc1Cl)OCO3)C(=O)c1ccc(C)cc1	BAZ2B inh 10µM
O=C(CC1CCCCC1)NC1CCCC1	none
COc1ccc(C)cc1Nc1n[n+](C)c(-c2ccc(O)cc2O)s1	G9a inh 17.8µM
CCc1ccc(NC(=O)c2cc(-c3ccc(F)cc3)on2)cc1	none
CC(=O)Nc1ccc(C(=O)OCC(=O)N2CCN(C(=O)c3ccco3)CC2)cc1	none
O=C(c1ccco1)N1CCN(C(=O)c2ccc(Cn3cc(Br)cn3)o2)CC1	G9a inh 50.1µM
COc1ccc(N2CC(C)Cn3c2nc2c3c(=O)n(Cc3ccccc3)c(=O)n2C)c(OC)c1 (centres undefined)	BAZ2B inh inconclusive, JMJD2A Tudor inconclusive, G9a inh 6.31µM
Cc1ccc(CNC(=O)CN(C(=O)C2(C)CC(=O)N=C3C=CC=CN32)c2ccccc2)cc1 (centres undefined)	none
Clc1c(-c2nnc3n2CCC3)sc2ccccc12	none
Cc1[nH]c(=S)c(C#N)c(C)c1CCC#N	JMJD2A Tudor 20µM, G9a inh 2.8µM
Cc1ccc(C(C)C)c(OCC(=O)Nc2ccc(S(=O)(=O)Nc3onc(C)c3C)cc2)c1	BAZ2B inh 56µM
COc1cc(CN2CCN(Cc3ccc4cc(F)ccc4n3)CC2CCO)cc(OC)c1 (centres undefined)	none
COc1ccccc1-c1sc2cc3c(cc2c1-c1ccc(OCCN2CCCCC2)cc1)OCO3	JMJD2A Tudor 11µM (no result: BAZ2B inh, G9a inh)
CCOC(=O)N1CCc2c(sc(NCc3sccc3C)c2C(=O)Nc2cc(Cl)ccc2OC)C1	JMJD2A Tudor inconclusive, G9a inh 3.55µM
Cc1ccc(C(=O)/C=C/c2ccccc2[N+](=O)[O-])cc1	BAZ2B inh inconclusive, JMJD2A Tudor inconclusive, HP1b binding inh inconclusive, G9a inh inconclusive
CCn1c(O)c(C#N)c(C)cc1=O	G9a inh 45µM
O=C(NNC(=S)NC(=O)c1cccnc1)c1ccc(Cl)cc1	JMJD2A Tudor inconclusive, G9a inh 22µM
COC(=O)c1ccc(C2c3[nH]c4ccccc4c3C[C@H]3C(=O)N(C)CC(=O)N23)cc1 (some centres undefined)	G9a inh inconclusive
CC1CC(C(O)c2ccccn2)C(=O)C(C(O)c2ccccn2)C1 (centres undefined)	none (no result: BAZ2B inh, G9a inh)
CC1=NN(C(N)=S)C(=O)C1N=Nc1cccc2ccccc12 (centres undefined)	BAZ2B inh 40µM (no result: GLS inhibitor, JMJD2A Tudor, HP1b binding inh, G9a inh)
Cc1ccc(C)c(N(CC(=O)NC2CCCC2)C(=O)c2cc3cc4cccc(C)c4nc3s2)c1	none
Cc1c(C)c2c(c(C)c1O)CCC(C)(C(=O)O)O2 (centres undefined)	G9a inh 14µM
COc1ccc(CO/N=C/c2c(C)[nH]c(=O)[nH]c2=O)cc1	none
COc1ccc(C(=O)N2CCCC(Nc3ccc(C)c(C)c3)C2)cc1F (centres undefined)	JMJD2A Tudor inconclusive, HP1b binding inh inconclusive
CC(C)C[C@@H](CN)NC(=O)c1nc[nH]c1C(=O)N[C@@H](C)C(=O)CNC[C@H](CC(C)C)NC(=O)c1nc[nH]c1C(=O)N[C@@H](CC(=O)O)C(=O)O	JMJD2A Tudor 79µM (no result: BAZ2B inh, G9a inh)
CC(C)c1cc2c(c(O)c1O)[C@@]13CCCC(C)(C)C1CC2OC3=O (some centres undefined)	JMJD2A Tudor 40µM, HP1b binding inh inconclusive, G9a inh 0.89µM
COc1ccc(C(=O)c2ccc(Cl)cc2)cc1	none
Cc1ccc(C(=O)O)cc1-c1ccc(/C=C2\SC(=O)N(CC(=O)Nc3ccccc3)C2=O)o1	BAZ2B inh 22µM, JMJD2A Tudor 35µM, HP1b binding inh inconclusive, G9a inh 7.1µM
CN(C(=O)c1sc2nc(N3CCCC3)c3c(c2c1N)CC(C)(C)OC3)c1ccccc1	G9a inh 44.7µM
Cc1ccc(NS(=O)(=O)c2ccc3[nH]c4c(c3c2)CCCCCC4)cc1Cl	JMJD2A Tudor inconclusive
COCCCN(CC(=O)O)S(=O)(=O)c1cccc(Cl)c1	G9a inh 50µM
CC(C)Cn1c2c(c(O)c(C(=O)Nc3nccs3)c1=O)CCCC2	none
COc1cccc(CN2CCN(Cc3ccc4c(NC(C)=O)cccc4n3)CC2CCO)c1 (centres undefined)	JMJD2A Tudor 22µM, G9a inh 50µM
Cc1cccc(C(=O)N/C(=C/c2ccco2)C(=O)N2CCCCCC2)c1	G9a inh 40µM
Cc1[nH]c2c(Cl)cccc2c1CCNC(=O)C1CCCCC1C(=O)OCC(F)(F)F (centres undefined)	G9a inh 71µM
CCOC(=O)CC1C(=O)NCCN1C(=O)c1cc2c(=O)n3ccccc3nc2s1 (centres undefined)	G9a inh 89µM (no result: GLS inhibitor, JMJD2A Tudor, HP1b binding inh)
CCn1ccnc1CN(C)Cc1cn(-c2ccc(C)cc2)nc1-c1ccc(F)cc1	BAZ2B inh 50µM, JMJD2A Tudor inconclusive, HP1b binding inh inconclusive
CC(C)COc1ccccc1C(=O)NC(CO)C(=O)O (centres undefined)	none
Cc1cc(C(=O)OCC(=O)N2CCC(C)CC2)c2ccccc2n1	none (no result: BAZ2B inh, G9a inh)
O=C(O)c1cc(-c2ccccc2)nc(-c2ccccc2)c1	none
CC(C)(C)c1ccc(C(=O)Nn2c(CCC(=O)O)ccc2-c2cccs2)cc1	BAZ2B inh inconclusive
O=C(CC1Nc2ccccc2NC1=O)Nc1ccc2c(c1)OCO2 (centres undefined)	G9a inh 13µM
CCOC(=O)N1CCN(Cc2nc3cc(NC(=O)C(C)C)ccc3n2C(C)C)CC1	none
COc1ccc(C2C(C(C)=O)=C(C)N=c3s/c(=C\c4ccco4)c(=O)n32)c(OC)c1 (centres undefined)	JMJD2A Tudor 32µM, HP1b binding inh inconclusive, G9a inh 11µM (no result: GLS inhibitor, BAZ2B inh)
COCOCCn1cc(CN2CCS(=O)(=O)N(Cc3ccc(-c4ccc(C)cc4)cc3)C(C(C)C)C2=O)nn1 (centres undefined)	none (no result: BAZ2B inh, JMJD2A Tudor, HP1b binding inh, G9a inh)
Cc1ccc(Cn2ccc(NC(=O)c3cc(-c4ccc5c(c4)OCO5)on3)n2)cc1	none
CC1CCN(c2nc3ccc(C(=O)N4CCN(Cc5ccc6c(c5)OCO6)CC4)cc3s2)CC1	BAZ2B inh inconclusive, JMJD2A Tudor inconclusive, G9a inh 28µM
Cc1cc(C)c(-n2c(SCc3nc4ccccc4s3)n[nH]c2=O)c(C)c1	none

Screens as filed in PubChem.
